Measurements as given in the supplement of paper PMC6555819.

Legend:
Test in all cases: PBM binding z-score (relative to random genomic background probes); higher = stronger binding; sequences stand for … in GC…GCGATTGACAGCGTAGAATGAAGG
[1] = tested on: PPARg:RXRa DBDmut IVT, anti-RXR (DBD mutation: RXRa K156A/R161A, NR concentration 270 nM, RXRa partner concentration 90 nM)
In short: (§1)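 Regression normalization was applied to scanned fluorescence from custom Agilent 4×180K protein-binding microarrays. Before scanning, arrays were incubated 1 h with ligand-free nuclear receptor dimers, and binding was detected with antibodies against each partner (one per run). Binding z-scores use the random background probes as reference.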

[2] = tested on: PPARg:RXRa IVT, anti-PPARg (NR concentration 270 nM, RXRa partner concentration 90 nM)
In short: as §1

[3] = tested on: PPARg DBDmut:RXRa IVT, anti-PPARg (DBD mutation: PPARg1 K132A/R137A, NR concentration 270 nM, RXRa partner concentration 90 nM)
In short: as §1

[4] = tested on: PPARg DBDmut IVT, anti-PPARg (DBD mutation: PPARg1 K132A/R137A, NR concentration 270 nM)
In short: as §1

[5] = tested on: PPARg homodimer (NR concentration 180 nM)
In short: as §1

[6] = tested on: PXR:RXRa (NR concentration 270 nM, RXRa partner concentration 90 nM)
In short: as §1

[7] = tested on: PXR homodimer (NR concentration 270 nM)
In short: as §1

[8] = tested on: RARa:RXR (NR concentration 270 nM, RXRa partner concentration 90 nM)
In short: as §1

[9] = tested on: RARa homodimer (NR concentration 270 nM)
In short: as §1

[10] = tested on: RARb:RXRa (NR concentration 270 nM, RXRa partner concentration 90 nM)
In short: as §1

Sequence	PBM binding z-score [1]	PBM binding z-score [2]	PBM binding z-score [3]	PBM binding z-score [4]	PBM binding z-score [5]	PBM binding z-score [6]	PBM binding z-score [7]	PBM binding z-score [8]	PBM binding z-score [9]	PBM binding z-score [10]
AGTAAAAGTTCAGGACGAGGTAACGTAAAGCACG	-0.481	0.814	0.943	1.31	1.74	2.71	1.45	2.39	0.986	3.85
CCGACTGGGGCAAGGTTACCCTAACGCACAGCCA	2.55	3.74	-0.273	-0.891	0.107	0.232	-0.208	0.791	-0.576	1.58
ATATGAAGGTTACATCCGGGTCATTCAGGCTATG	2.04	3.33	1.37	1.68	3.27	4.21	2.67	4.2	0.977	3.16
GGAACGAGGGCCTTCGAGTTGATAGCATGGCGAT	0.104	-0.566	-0.653	-1.28	-1.03	-0.313	-0.534	-0.659	-0.765	-0.306
ACAGACAGTTGAGTGAAGGTAACTCAGCTGGACG	-0.279	0.038	-0.108	-0.693	-0.3	-0.386	-0.571	-0.397	-0.00601	-0.0285
CCTAGTTGGTCAGGAGGTCACACATCGGATATGA	1.56	3.61	1.34	0.678	3.07	4.1	1.36	4.37	1.58	3.71
AGAATGAGGTTATTAAGATCAGGGTATTGCGGTC	3.41	2.66	0.601	0.558	1.18	1.21	1.07	1.28	0.859	1.32
TCTCGGAGGACACGTAAGGTCAGAGCTCGACATC	1.32	0.521	0.00634	-0.877	1.75	3.15	0.734	3.13	0.0447	3.41
TCGAGTAGGTTACCACTGGGGCATTCAGCTTTCT	3.33	3.37	0.26	0.143	-0.498	-0.159	-1.14	0.0985	-0.786	0.833
TCAGACAGGTGAAGGTAACGCAGGTACGCAGTCG	2.13	1.24	0.76	0.126	-0.401	0.411	-0.161	0.66	0.254	1.16
TCATGTAGGTAAAGGTGAAAGTCGAACGATATGA	4.4	4.97	1.57	1.56	0.969	0.939	0.207	1.53	0.733	2.05
AGAACTAGGGCAATGAGTTGATAGCACGGGTGGC	7.38	6.72	1.02	0.615	0.447	0.226	0.366	0.000604	0.238	1.31
